High-throughput results as filed in PubChem BioAssay.
3CLpro inhibitor = SARS-CoV 3CLpro protease inhibition. P0C6X7. recombinant SARS-CoV 3CLpro, quenched FRET peptide cleavage. inhibition, % at 6 µM. hit rate 0.14% among 290,000. AID 1706; in the data active means inhibition above about 12%
VHR inh abs = DUSP3 (human) phosphatase inhibition; inhibition, % at 13.3 µM; recombinant VHR phosphatase, pNPP absorbance; hit rate 0.52% among 290,000; in the data active means inhibition above about 50%
Target sequence (P51452 whole entry, looked up): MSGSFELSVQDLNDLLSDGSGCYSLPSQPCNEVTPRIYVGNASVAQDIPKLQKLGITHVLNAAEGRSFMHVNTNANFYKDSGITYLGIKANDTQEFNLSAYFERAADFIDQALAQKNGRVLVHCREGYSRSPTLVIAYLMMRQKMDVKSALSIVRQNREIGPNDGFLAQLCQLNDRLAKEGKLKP
CCHF vOTU inh = CCHFV vOTU protease inhibition | hit rate 0.55% among 370,000 | inhibition, % at 11.5 µM | AID 651958 | Pep-AMC fluorescence; in the data active means inhibition above about 30%; further: 0% = vehicle wells with enzyme and 100% = no enzyme wells
RecA intein inh = inhibitors of M. tuberculosis RecA intein splicing; inhibition, % (concentration not given with the values); P9WHJ3; AID 2221; hit rate 0.75% among 290,000; cell-free RecA intein splicing, fluorescence; in the data active means inhibition above about 30%;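 further: 0% = vehicle wells and 100% = reference inhibitor control wells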
Numbers without * were called inactive; . = not tested or not shown. This is a sample that favours compounds with a hit; in the whole collection about 1.5% have one here.

SMILES	3CLpro inhibitor	VHR inh abs	CCHF vOTU inh	RecA intein inh
CCOC(=O)C1=c2s/c(=C\c3cccnc3)c(=O)n2C(N)=C(C(=O)OC)C1c1cccnc1 (stereo not given)	0.5	52.3*	18.8	1.6
COc1ccc(OC)c(N(CC(=O)NC2CC3CCC2C3)S(=O)(=O)c2ccccc2)c1 (stereo not given)	0.1	59.1*	10.9	4.8
CC1(C(=O)Nc2nnc(C(C)(C)C)s2)Cc2ccccc2C(=O)O1 (stereo not given)	2.1	52.7*	8.8	0.3
CCOC(=O)[C@@H]1[C@H]2COc3ccccc3[C@@H]2N2C(=O)N(c3cccc(F)c3)C(=O)[C@]12C	.	.	0.6	1.3
COC(=O)c1ccccc1Nc1ccccc1	-1.0	3.8	33.6*	.
O=c1[nH]c(=S)[nH]c(O)c1N=Nc1ccc(S(=O)(=O)N2CCOCC2)cc1	3.8	5.4	9.8	-2.6
O=C1/C(=C/Nc2cccc([N+](=O)[O-])c2)CCc2ccccc21	-2.2	-12.4	-5.8	59.6*
O=c1[nH]c(C2CCN(S(=O)(=O)c3ccc4c(c3)OCCO4)CC2)nc2c1nnn2Cc1ccccc1	2.6	52.9*	12.1	2.6
Cn1nnc2cc(C(=O)N3CCN(c4ccccn4)CC3)ccc21	-1.7	52.9*	-13.3	-3.3
Cc1nn2c(N3CCN(C4CCCC4)CC3)cc(C(C)(C)C)nc2c1-c1ccccc1	0.0	51.4*	-8.0	-0.5
CCOC(=O)C1=C(COC(=O)c2ncc(Cl)c(Cl)c2Cl)NC(=O)NC1C (stereo not given)	.	.	1.8	-1.0
Cc1cccc(-c2nc3c(s2)CCc2onc(-c4ccc(Br)cc4)c2-3)c1	2.8	25.1	2.3	17.5
Cc1ccc(C(=O)N/N=C/c2ccc(-c3ccccc3[N+](=O)[O-])o2)cn1	2.0	-7.5	28.8	61.5*
CCOC(=O)[C@]12CCC=C1N(Cc1ccc(Cl)cc1Cl)C(=O)[C@H](CC(=O)N1CCN(C(=O)c3ccco3)CC1)C2	.	.	8.3	.
N#Cc1ccccc1NC(=O)c1ccccc1OCC(=O)Nc1ccc2c(c1)oc1ccccc12	-2.8	.	-1.3	2.7
CCCCCCCCCn1cc(C(C)=O)c(=O)[nH]c1=O	-1.1	50.3*	22.7	2.1
CC(NC(=O)CN1CCc2ccccc21)c1ccccc1 (stereo not given)	2.0	53.8*	4.2	-2.5
CCOC(=O)c1cccc(NC(=O)CSc2nc(N)cc(N)n2)c1	-0.2	55.9*	-1.7	3.4
Cc1ccc(CNC(=O)c2cn(C)c3ccc(S(=O)(=O)N4CCOCC4)cc3c2=O)cc1	-0.1	52.1*	-14.8	-0.9
Cc1ccc(Cn2cc(CN(C)S(=O)(=O)c3ccccc3Br)nn2)cc1	.	.	-4.1	.
COC(=O)C[C@H]1c2cc(C(F)(F)F)ccc2S(=O)(=O)N1C1CCCC1	.	.	1.7	-3.4
COc1ccc(N2CCN(C(=O)C(Cc3ccccc3)NC(=O)c3ccccc3)CC2)cc1 (stereo not given)	.	.	3.3	.
CCC(=O)N1CCc2cc(Br)c(S(=O)(=O)N3CCCC(C(=O)NC(C)(C)C)C3)cc21 (stereo not given)	.	.	0.7	.
O=C(N/N=C/c1ccc(-c2ccc([N+](=O)[O-])cc2)o1)[C@H]1C[C@@H]1c1ccccc1	0.8	-0.1	-8.4	-12.5
CCC(C(=O)NC1CCCC1)N(C(=O)Cn1nnc(-c2ccc(C)o2)n1)c1ccccc1OC (stereo not given)	1.4	11.4	-6.3	-1.5
SMILES	3CLpro inhibitor	VHR inh abs	CCHF vOTU inh	RecA intein inh
Cc1[nH][nH]c(=O)c1C(c1ccccc1[N+](=O)[O-])C(C#N)C#N (stereo not given)	2.9	2.5	-17.6	69.5*
COc1ccc(OC)c(N2C(=O)C(Cl)=C(N3CCOCC3)C2=O)c1	-1.2	-8.2	0.2	70.4*
O=c1cc(-c2ccccc2)[nH]n1-c1ccccc1	.	.	25.0	.
O=C(N/N=C/c1ccc(-c2ccccc2[N+](=O)[O-])o1)[C@H]1C[C@@H]1c1ccccc1	3.3	5.1	-1.4	42.0*
C=CCNC(=O)C1CCN(c2ccc(S(=O)(=O)N3CCOCC3)cc2Cl)CC1	2.5	15.8	19.8	-2.2
Nc1nc(C(=O)N2CCOCC2)nn1C(=O)c1ccc(Cl)cc1	1.3	34.0	2.7	32.2*
COc1ccc2oc(C(=O)NCC3CCCO3)c(C)c2c1 (stereo not given)	-5.8	52.2*	-0.6	3.6
O=C(Nc1nccs1)c1c(O)c2cccc3c2n(c1=O)CCC3	-8.3	55.6*	4.9	-1.5
C#CCSc1nc2sc3c(c2c(=O)n1C)CCC3	-3.8	58.2*	11.8	0.1
CS(=O)(=O)N1CCN=C1SCc1ccc(Br)cc1	-3.7	8.0	6.4	-0.4
C=CCn1c(O)c(C=Nc2ccc(N(CC)CC)cc2)c(=O)[nH]c1=O	-2.2	2.4	40.3*	-3.1
COc1ccc(CNC(=O)c2cc3c(=O)n4cccc(C)c4nc3n(CC3CCCO3)c2=N)cc1 (stereo not given)	-3.1	16.5	9.2	-30.7
